# About 79,000 compounds went through this panel and 15% of them were active in at least one assay; those are over-represented in the sample as a whole. A number with no mark means an inactive call. The source made the active and inactive calls. No stated cut-off is given here; in the data, active means growth inhibition above about 70%; inactive means the rest. Where a SMILES comes first, the peptide text is derived from it. [ ]: non-standard residue; d: D form. The star is where a group is joined. Cbz = O=C(OCc1ccccc1)*; Nva = CCC[CH](N)C(=O)O
# Key:
# [1] = NCI Yeast Anticancer Drug Screen. Data for the rad50 strain (AID 155);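 further: 0% = growth of vehicle-only cultures of the same strain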; conditions: S. cerevisiae rad50 strain growth inhibition; at 50.0 µM; hits give high values
# Procedure, shortened: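 Relative growth inhibition (compound vs vehicle) was measured in yeast with a defined repair-gene alteration.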
# [2] = NCI Yeast Anticancer Drug Screen. Data for the mec2-1 strain (AID 157); conditions: S. cerevisiae mec2-1 strain, at 50.0 µM, hits give high values
# Procedure, shortened: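 Each compound was tested on mec2-1 yeast, a strain altered in DNA damage repair or cell cycle control. Growth inhibition is reported relative to vehicle.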
# [3] = NCI Yeast Anticancer Drug Screen. Data for the sgs1 mgt1 strain (AID 161);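 further: 0% = growth of cultures given vehicle only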; conditions: S. cerevisiae sgs1 mgt1 strain, at 50.0 µM, hits give high values
# Procedure, shortened: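 Read-out: growth inhibition vs vehicle controls. Cells: mutant yeast strain deficient in DNA damage repair.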
# [4] = NCI Yeast Anticancer Drug Screen. Data for the cln2 rad14 strain (AID 165);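 further: 0% = growth equal to vehicle treated cultures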; conditions: S. cerevisiae cln2 rad14 strain, at 50.0 µM, hits give high values
# Procedure, shortened: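 Test compounds were added to cln2 rad14 yeast cultures; inhibition of growth was then determined by comparison with vehicle treatment.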
# [5] = NCI Yeast Anticancer Drug Screen. Data for the bub3 strain (AID 167); conditions: S. cerevisiae bub3 mutant strain, at 50.0 µM, hits give high values
# Procedure, shortened: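 Screening used yeast with an engineered genetic alteration affecting cell cycle control. Compound-exposed cultures were compared with vehicle cultures, and reduced growth was taken as inhibition.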
# [6] = NCI Yeast Anticancer Drug Screen. Data for the mlh1 rad18 strain (AID 175); conditions: S. cerevisiae mlh1 rad18 strain growth inhibition; at 50.0 µM; hits give high values
# Procedure, shortened: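 Inhibition values reflect reduced growth of mutant yeast versus vehicle-treated controls following compound exposure; the mutations affect DNA damage repair.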
Compound,growth inhibition [1],growth inhibition [2],growth inhibition [3],growth inhibition [4],growth inhibition [5],growth inhibition [6]
O=C(Nc1cc(Cl)ccc1Cl)c1ccc(Cl)cc1,-1.3%,-14.5%,4.45%,-44%,-9.7%,-12.7%
COC1OCC(OS(C)(=O)=O)C(NC(C)=O)C1OS(C)(=O)=O (stereo unspecified),-13.9%,-2.85%,-3.05%,-19.2%,0.45%,2.25%
O=C(c1ccc(Cl)c(Cl)c1)C(CS(=O)(=O)O)CS(=O)(=O)O (tested in a mixture with another compound),-1.55%,0.4%,-0.8%,-4.45%,-4.8%,12.3%
CCCCCCCCCCCCCCCCN=C1C=Cc2ccccc2C1=NCCCCCCCCCCCCCCCC,-0.45%,6.4%,11.6%,11.6%,5.95%,4.4%
O=C(COC(=O)C(CC(=O)c1ccccc1)Cc1ccccc1)c1ccc(-c2ccccc2)cc1 (stereo unspecified),25.7%,25.3%,6%,30.8%,35.4%,13.3%
Cc1ccc(NC(=O)CNc2ccc3c(c2)Cc2ccccc2-3)cc1,-1.05%,14.6%,24.9%,-37.5%,34.5%,27.2%
CCCCCCCCCCCCCCCCn1cnc2c(=S)nc[nH]c21,-22.1%,-5.25%,-19.1%,-4.75%,0.5%,-6.9%
OCc1ccccc1,37%,19.2%,0.1%,-14.7%,29.4%,26.1%
CCN1C(=O)/C(=C/c2ccc(OCC(=O)O)cc2)SC1=S,-6.9%,-10.9%,0.35%,-44.9%,-2.2%,-9.65%
CC(CC(=O)O)(CC(=O)O)c1ccccc1,19.6%,-35.5%,-11.2%,-7.3%,-7.05%,-35.1%
O=S(=O)(O)Cc1ccc(CS(=O)(=O)O)cc1,14.7%,-2.1%,-1.3%,-56.4%,-3.8%,-17%
NC(N)=NCCCc1ccccc1,7.05%,7.25%,0.8%,1.85%,4%,-3.55%
O=C1CSC(c2ccccc2F)N1c1ncccn1 (stereo unspecified),-3.2%,-6.8%,0.75%,-20.8%,8%,-1.4%
O=[N+]([O-])c1ccc(NN=C2CCCCCC2)c([N+](=O)[O-])c1,5.95%,8.35%,8.3%,-99%,7.45%,-0.45%
CC[O-].CC[O-].O=C([CH-]C(=O)c1ccccc1)CCCCCCC(=O)[CH-]C(=O)c1ccccc1.[Ti+4],-39.5%,-13.7%,-33.5%,-4.7%,4.95%,-17.7%
N#CCc1ccccc1-c1ccccc1,2.45%,-8.2%,11.4%,-45.5%,5.6%,-9.75%
CC(C)(C)OC(=O)CC(NC(=O)OC(C)(C)C)C(=O)N[C@@H]1CCCC[C@H]1C(=O)OCc1ccccc1 (stereo partly specified),8.3%,15.2%,9.55%,8.35%,14.7%,23.1%
c1ccc(C2c3ccccc3-c3ncnc(N4CCCCC4)c32)cc1 (stereo unspecified),9.4%,-3.15%,24.8%,15.1%,-0.45%,14.7%

Compound,growth inhibition [1],growth inhibition [2],growth inhibition [3],growth inhibition [4],growth inhibition [5],growth inhibition [6]
OC(COc1ccc2ccccc2c1)COc1ccc2ccccc2c1,-8.55%,-22.1%,-7.85%,-16.3%,-11.6%,-5.8%
O=S1(=O)c2ccc(cc2)N=CC=Nc2ccc1cc2,5.25%,-11.7%,10%,-2.4%,14.3%,12.1%
CCOC(=O)c1ccc(NCc2nc3ccccc3nc2C)cc1,-17.8%,-4%,-18%,-29.1%,1.95%,-19.2%
O=C(O)C#Cc1ccc([N+](=O)[O-])cc1,13.6%,-7.6%,2.35%,-20.2%,-11.9%,16.5%
O=[N+]([O-])c1nccn1COCCI,7.25%,15.4%,-0.2%,3.3%,7.75%,52.3%
CCN(CC)CCCNc1nc2ccccc2c2[nH]c3ccc(OC)cc3c12,-37.4%,-26.2%,-41.9%,-36.8%,-40%,-28.2%
COC1OC(COC(=O)c2ccccc2)C(OC(=O)c2ccccc2)C1NC(C)=O (stereo unspecified),14.1%,18.7%,12.7%,62.1%,39.1%,28.4%
CC(=O)OC/C=C1/CC[C@H]2[C@@H]3CCC4=CC(=O)[C@H](C)C[C@]4(C)[C@H]3[C@@H](O)C[C@]12C,-1.85%,-2%,4.05%,1.8%,-9.2%,-21.8%
C/C(C(=O)O)=C1\N=C(N)NC1=O,-3.25%,-2.9%,-5.5%,-36.9%,-17.9%,-14.4%
Cn1cnc2c(Oc3ccc(Cl)cc3)ncnc21,-7.35%,-14.5%,5.25%,8.85%,-22.7%,5.5%
O=C(O)c1ccc(NS(=O)(=O)Cc2ccccc2)cc1,-14.3%,-24.1%,-41.5%,-22.4%,-36.5%,-6.3%
O=C1NC(=O)[C@H]2C3C=CC([C@@H]12)[C@@H]1C(=O)NC(=O)[C@H]31,41.7%,21.8%,-22.1%,7.8%,-28.7%,-47.6%
CCN(CC)c1ccc2c(C)cc(=O)oc2c1,6.35%,-10.6%,6.35%,3.8%,12.9%,0.9%
CCCC(NC(=O)OCc1ccccc1)C(=O)NC(CCSC)C(N)=O (stereo unspecified) (Cbz-[Nva]-Met-NH2; configuration not given here),28.2%,-5.35%,-5.95%,5.6%,-4.6%,-27.9%
CSc1cc(Br)ccc1-n1c(C(=O)c2ccccc2)c(SC)n(-c2ccccc2)c1=O,-0.05%,21.3%,20.6%,7.65%,15.7%,5.05%
Clc1cc(/C=C/c2ccccc2)c2ccccc2n1,25.9%,-0.05%,12.6%,-7.5%,-4.65%,22.3%
CC1CSC(=S)N1C(=O)N1C(=S)SCC1C (stereo unspecified),-42.4%,-56.8%,-52.9%,-10.8%,-43.9%,-35.5%
CN(CCc1ccccn1)C(=S)N/N=C/c1ccccn1,77% (active),83.8% (active),91% (active),89.7% (active),89.8% (active),91% (active)

# From PubChem BioAssay (NCI)
